Entries with a potency or affinity are not part of this list. Active and inactive are the calls of the source.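 How the source made its calls, unless noted: active means a dose-response fit showing signal loss, with half-maximal concentration no higher than twice the top tested dose; inconclusive means flat fit between 30% and 70% signal loss, or poor fit; inactive means the rest.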
What was measured:
[1] = inducers of Cryptococcus neoformans cell lysis, dose response, AK release luminescence, cherry-picks (AID 687000;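 active means fitted dose curve reaches 40% lysis signal rise at or below the highest valid concentration tested for that sample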;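 further: luminescent detection of adenylate kinase leaking from lysed yeast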)
[2] = HepG2 cell cytotoxicity, dose response, cytotoxicity control, cherry-picks, set 2 (AID 687002)
[3] = HeLa cell cytotoxicity, dose response, cytotoxicity control, ATP luminescence, cherry-pick samples (AID 687004;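 active means a fitted half-maximal concentration no higher than twice the top valid tested dose, with signal falling as cells die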)

Measured: outcome

Cc1ccc(-n2ncc3c(SCC(=O)NNC(=O)C(C)C)ncnc32)cc1
inactive: [1] | [2] | [3]

Cc1ccc2c(C)c(C(=O)N3CCN(Cc4ccccn4)CC3)oc2c1C
inactive: [1] | [2] | [3]

Cc1noc(C)c1NC(=O)N(C)C[C@H]1Oc2ccc(N(C)C)cc2C(=O)N([C@H](C)CO)C[C@@H]1C
inactive: [1] | [2] | [3]

Cc1cccc(-c2ccc([C@@H]3[C@@H](CO)N4CCCCN(S(=O)(=O)c5ccccc5C)C[C@@H]34)cc2)c1
inactive: [1] | [2] | [3]

CCOC(=O)CNC(=O)CSc1ncnc2c1cnn2-c1ccc(C)cc1
inactive: [1] | [2] | [3]

CC(=O)c1cccc(NC(=S)NC2CCCCCCC2)c1
inactive: [1] | [2] | [3]

CCc1ccc(C(=O)NC(=S)Nc2ccccc2N2CCOCC2)cc1
inactive: [1] | [2] | [3]

Cc1ccccc1S(=O)(=O)N[C@@H]1CC[C@H](CCNS(=O)(=O)c2cccc(F)c2)O[C@H]1CO
inactive: [1] | [2] | [3]

O=C(CCCNC(=O)c1ccc(Cl)cc1)Nc1nccs1
inactive: [1] | [2] | [3]

C[C@H](CO)N1C[C@H](C)[C@@H](CN(C)C(=O)Nc2ccc3c(c2)OCO3)Oc2ccc(NS(=O)(=O)c3cccs3)cc2C1=O
inactive: [1] | [2] | [3]

COc1ccc(CN(C)C[C@H]2Oc3ccc(NS(C)(=O)=O)cc3CC(=O)N([C@@H](C)CO)C[C@H]2C)cc1
inactive: [1] | [2] | [3]

COc1ccc(CN(C)C[C@@H]2OCCCC[C@@H](C)Oc3ccc(NC(=O)c4ccccc4)cc3C(=O)N([C@H](C)CO)C[C@@H]2C)cc1
inactive: [1] | [2] | [3]

CNC[C@H]1OCCCC[C@H](C)Oc2ccc(NC(=O)Cc3ccccc3)cc2C(=O)N([C@H](C)CO)C[C@@H]1C
inactive: [1] | [2] | [3]

CCC(=O)N1[C@H](CO)[C@@H](c2ccc(-c3cccnc3)cc2)[C@@H]1CN(C)C(C)=O
inactive: [1] | [2] | [3]

CCCn1c(=S)[nH]c2cc(Cl)ccc21
inactive: [1] | [2] | [3]

S=C(NCCc1cccc(Cl)c1)NC1CCCCC1
inactive: [1] | [2] | [3]

CCOC(=O)CNC(=O)CSc1ncnc2c1cnn2-c1ccc(Cl)cc1
inactive: [1] | [2] | [3]

Cc1ccccc1NC(=O)C1CCC(=O)N1 (configuration not stated)
inactive: [1] | [2] | [3]

CCNC(=O)C[C@H]1CC[C@@H](NC(=O)NC2CCCCC2)[C@H](CO)O1
inactive: [1] | [2] | [3]

COc1ccccc1-c1ccc([C@H]2[C@H](C#N)N(C(=O)C3CC3)[C@H]2CO)cc1
inactive: [1] | [2] | [3]

COCCNC(=O)C[C@H]1C=C[C@H](NS(=O)(=O)c2ccc(C)cc2)[C@@H](CO)O1
inactive: [1] | [2] | [3]

O=C(NC(=S)Nc1ccccc1N1CCOCC1)c1ccc([N+](=O)[O-])cc1
inactive: [1] | [2] | [3]

CCc1ccccc1NC(=O)C1NC(=O)CC1c1ccccc1 (configuration not stated)
inactive: [1] | [2] | [3]

COc1ccc(NC(=S)NCc2ccccc2Cl)c(OC)c1
inactive: [1] | [2] | [3]

COc1cc(C(=O)NC(=S)Nc2ccccc2N2CCOCC2)cc(OC)c1OC
inactive: [1] | [2] | [3]

O=C(c1ccco1)N1N=C(c2cccs2)CC1c1ccc(F)cc1 (configuration not stated)
inactive: [1] | [2] | [3]

CCC(C)(C(=O)Nc1ccccc1C)N(C(=O)CNC(C)=O)c1ccccc1C (configuration not stated)
inactive: [1] | [2] | [3]

C/C=C/c1ccc([C@@H]2[C@@H](C#N)N(S(=O)(=O)c3cccc(F)c3)[C@@H]2CO)cc1
inactive: [1] | [2] | [3]

CC(=O)c1ccc(N2CCN(C(=O)Cc3cccs3)CC2)cc1
inactive: [1] | [2] | [3]

Cc1ccc(S(=O)(=O)N(C)C[C@H]2Oc3c(cccc3N(C)C)C(=O)N([C@@H](C)CO)C[C@H]2C)cc1
inactive: [1] | [2] | [3]

O=C(C[C@H]1CC[C@H]2[C@@H](COC[C@H](O)CN2Cc2cc(F)cc(F)c2)O1)Nc1nccs1
inactive: [1] | [2] | [3]

O=C(CN(c1ccc(F)cc1)S(=O)(=O)c1ccccc1)NCCSC1CCCCC1
inactive: [1] | [2] | [3]

CCCC(=O)Nc1ccc2c(c1)OC[C@H](C)N(Cc1ccccn1)C[C@H](C)[C@H](OC)CN(C)C2=O
inactive: [1] | [2] | [3]

Cc1cc(C)c(NC(=O)CN(C2CCCCC2)C2CCCCC2)c(C)c1
inactive: [1] | [2] | [3]

CC(C)NC(=O)N(C)C[C@H]1Oc2c(NS(=O)(=O)c3ccc(Cl)cc3)cccc2C(=O)N([C@@H](C)CO)C[C@@H]1C
inactive: [1] | [2] | [3]

Fc1ccccc1CNC(=S)NCc1ccc(Cl)cc1
inactive: [1] | [2] | [3]

CCNC(=O)CN(c1ccccc1)S(=O)(=O)c1ccc(Cl)cc1
inactive: [1] | [2] | [3]

O=C(C[C@@H]1C=C[C@@H](NC(=O)Nc2cc(F)ccc2F)[C@H](CO)O1)NCCCN1CCOCC1
inactive: [1] | [2] | [3]

CC(C)N1C(=O)C2(OCCCO2)c2cc(Br)ccc21
inactive: [1] | [2] | [3]

CCOc1cc(CNC)ccc1OCC(=O)NC(C)(C)C
inactive: [1] | [2] | [3]

CCN(CC)CC(=O)N(CC(=O)Nc1c(C)cc(C)cc1C)C1CCCCC1
inactive: [1] | [2] | [3]

Cc1cccc(C)c1NC(=O)C1CCCCN1C (configuration not stated)
inactive: [1] | [2] | [3]

Cc1ccc(OCC(=O)NC(C)c2ccccc2)cc1C (configuration not stated)
inactive: [1] | [2] | [3]

Cc1cccc(C)c1NC(=O)C1(C)CCC(=O)N1CCCn1ccnc1 (configuration not stated)
inactive: [1] | [2] | [3]

CCN1C(=S)N[C@@H](c2cccc(F)c2)C(C(=O)OC)=C1C
inactive: [1] | [2] | [3]

C[C@H](CO)N1C[C@H](C)[C@H](CN(C)S(=O)(=O)c2cn(C)cn2)Oc2ncc(/C=C/c3ccccc3)cc2C1=O
inactive: [1] | [2] | [3]

C[C@@H]1CN([C@H](C)CO)C(=O)Cc2cc(NC(=O)CCCCCC(=O)Nc3ccccc3N)ccc2O[C@H]1CN(C)C(=O)Nc1ccccc1
inactive: [1] | [2] | [3]

C/C=C/c1ccc([C@@H]2[C@@H](CNC(=O)C3CCC3)N(C(=O)NCCC)[C@H]2CO)cc1
inactive: [1] | [2] | [3]

COc1ccc(NC(=O)c2cn(C)c(=O)c3cc(OC)c(OC)cc23)c(OC)c1
inactive: [1] | [2] | [3]

O=c1nc(-c2ccccc2)c2ccccc2[nH]1
inactive: [1] | [2] | [3]

CC(C)CC#Cc1cnc2c(c1)C(=O)N([C@@H](C)CO)C[C@H](C)[C@H](CN(C)C(=O)c1ccc3c(c1)OCO3)O2
inactive: [1] | [2] | [3]

O=C(C[C@H]1CC[C@@H]2[C@H](COC[C@H](O)CN2CC2CCOCC2)O1)NCc1ccc(Cl)cc1
inactive: [1] | [2] | [3]

Cc1cccc(C)c1NC(=O)CN(C)C(=O)CC1CC2CCC1C2 (configuration not stated)
inactive: [1] | [2] | [3]

COc1ccc(NC(=O)N(C)C[C@H]2OCCCC[C@@H](C)Oc3ccc(NC(=O)c4ccccc4)cc3C(=O)N([C@H](C)CO)C[C@H]2C)cc1
inactive: [1] | [2] | [3]

CC(=O)NC12CC3CC(C1)CC(C(=O)NCC(=O)Nc1c(C)cc(C)cc1C)(C3)C2
inactive: [1] | [2] | [3]

COCC#Cc1cnc2c(c1)C(=O)N([C@@H](C)CO)C[C@H](C)[C@H](CN(C)C(=O)Nc1ccc(OC)cc1)O2
inactive: [1] | [2] | [3]

CCNC(=O)CN(c1ccc(Cl)cc1)S(=O)(=O)c1ccccc1
inactive: [1] | [2] | [3]

O=C(C[C@@H]1CC[C@@H]2[C@H](COC[C@@H](O)CN2C(=O)Nc2ccc(Cl)cc2)O1)NC1Cc2ccccc2C1
inactive: [1] | [2] | [3]

C[C@H]1CN([C@@H](C)CO)C(=O)CCCn2cc(nn2)CO[C@@H]1CN(C)Cc1ccc(C(F)(F)F)cc1
inactive: [1] | [2] | [3]
